TR SRC2 fluor cs: Texas Red fluorescence interference in TRb-SRC2 counter-screen. TRb/SRC2 Texas Red total fluorescence interference. Potency, µM (highest dose often 106 µM), without a hit: at the highest dose fluorescence change, negative = quenching. hit rate 0.29% among 280,000. AID 1479; active = well fitted curve in either direction with a large enough effect; inconclusive = small, poorly fitted or top-dose-only effect
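Human TRb ligand-binding domain at 0.6 uM with 20 nM Texas Red SRC2 peptide in Tris buffer containing 1 uM T3 and 5% DMSO, incubated with compound 5 h at ambient temperature. Total fluorescence (555/632 nm) calculated as parallel + 2 × perpendicular.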
Tau FP inhib: tau fibrillization inhibition (FP); K18 P301L tau heparin fibrillization, Alexa594 FP, 6 h; Potency, µM (titrated, usually from 57.7 µM), without a hit: top-dose activity, negative = inhibition, actives largely listed as inhibitors; hit rate 0.39% among 280,000; AID 1468; note: nearly all actives have a fitted effect of over 55% in size
Target sequence (P10636 561-689 P618L limits assumed): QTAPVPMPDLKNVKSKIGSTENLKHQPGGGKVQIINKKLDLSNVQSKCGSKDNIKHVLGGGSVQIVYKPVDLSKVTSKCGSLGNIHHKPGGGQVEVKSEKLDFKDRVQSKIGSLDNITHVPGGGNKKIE
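Read-out: fluorescence polarization of Alexa 594-labeled tau (0.24 uM), 555 nm excitation, 632 nm emission. Mixtures held 15 uM unlabeled K18 P301L, compound and 20 uM heparin, pH 7 acetate buffer, incubated 6 hr at 37 C.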
Tau ThT inhib: blocks human tau fibril formation measured by thioflavin T. P10636. recombinant tau K18 P301L, heparin-induced fibrillization, ThT fluorescence. Potency, µM (titrated, usually from 57.4 µM), without a hit: top-dose activity, negative = inhibition, most hits filed as inhibitors. hit rate 2.1% among 270,000; note: nearly all actives have a fitted effect of over 55% in size
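K18 P301L tau (15 uM + 0.24 uM Alexa 594-tagged), heparin 20 uM, NaOAc pH 7, 6 h 37 C; ThT 30 uM, 1 h RT, ex 450/em 510 nm.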
TRb SRC2 PPI: TRbeta-SRC2 interaction inhibition; TRbeta-SRC2 peptide binding, fluorescence polarization; receptor liganded with 1 µM T3; P10828; hit rate 0.065% among 280,000; Potency, µM (doses to about 106 µM), inactives show at the top dose activity change, negative = inhibition, hits mostly inhibitors;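 note: plate controls were bound peptide for no effect and peptide without receptor for full effect; nearly all actives have a fitted effect of over 50% in size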
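Human TRb ligand-binding domain (0.6 uM) is mixed with 20 nM Texas Red SRC2 peptide and 1 uM T3; after compound addition and 5 hr at ambient temperature, polarization is measured and normalized to unbound and bound controls.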
Tau fluor counter: counter-screen for tau fibril formation inhibitors. tau K18 P301L Alexa594 fluorescence, heparin fibrillization. Potency, µM (top dose mostly 57.7 µM), for the others: top-dose activity change, negative = decrease. hit rate 0.93% among 280,000. AID 1463; note: nearly all actives have a fitted effect of over 55% in size
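Human tau K18 P301L (15 uM unlabeled, 0.24 uM Alexa 594-labeled) in 100 mM sodium acetate pH 7 with 20 uM heparin, 6 hr at 37 C. ThT 30 uM added, 1 hr ambient; Alexa 594 FP and total fluorescence read at 555/632 nm.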
Active calls of the source: *; ? = inconclusive; . = no result given; [ ] = another dose, or the depositor's remark. Hits are enriched below; roughly 3.1% of the tested compounds scored in any of these assays. Unless noted, calls come from the whole dose curve; as a rule, active = well fitted curve in the direction sought with a large enough effect; inconclusive = small, poorly fitted or top-dose-only effect, or another doubt; inactive = no such curve, though single readings can be large; an effect the other way counts as inactive or inconclusive. Unless noted, % is set by controls: 0 for no effect and ±100 for the full control effect; potency is the fitted concentration of half-maximal effect.

SMILES | TR SRC2 fluor cs | Tau FP inhib | Tau ThT inhib | TRb SRC2 PPI | Tau fluor counter
CCOc1ccc(NS(=O)(=O)c2ccc3[nH]cc(C(=O)NCc4ccccc4)c(=O)c3c2)cc1 | -1.7% | 3.55µM* | -2.8% | 7.7% | ?
O=C(NC1=C(Nc2ccc(Cl)cc2)C(=O)c2ccccc2C1=O)c1ccccc1 | 19.4% | -12.8% | 17.8µM* | -11.1% | ?
CCOC(=O)c1ccc(N=Nc2c(C)c(C#N)c(O)[nH]c2=O)cc1 | -1.6% | -5.4% | 1.41µM* | 10.2% | -28.8%
COc1cc(C2c3sc(=O)[nH]c3SC3C(=O)N(c4ccc(Br)cc4)C(=O)C32)ccc1O (configuration not stated) | -2.9% | 2.8% | ? | -2.1% | ?
O=c1[nH]sc2ccccc12 | -3.2%[201 µM] | 25.1µM* | 11.2µM* | 2.4%[201 µM] | -14.5%
COc1ccc(N2C(=O)CC(Sc3ccccc3C(=O)O)C2=O)c([N+](=O)[O-])c1 (configuration not stated) | -8.5% | -7.8% | 14.1µM* | -0.2% | ?
Cc1ccc(NC(=O)c2c(C)oc3ccc(O)c(CN4CCCCC4)c23)cc1 | -13.1% | -0.9% | -4.5% | -1.5% | -9.0%
CCc1ccc(NCc2cc3cc4c(cc3n(CC(=O)Nc3ccc(OC)cc3)c2=O)OCO4)cc1 | 1.2% | ? | -0.9% | 6.8% | ?
CCOC(=O)c1cc2c(=O)n3ccccc3nc2n(CC(C)C)c1=NC(=O)COc1ccc(Cl)cc1 | -1.6% | 2.4% | 14.7% | 4.6% | -14.2%
CC(C)COc1ccc(C(=O)Nc2sc3c(c2C(=O)O)CC(C)(C)OC3)cc1 | 1.1%[53 µM] | -8.3% | 15.8µM* | 13.5%[53 µM] | ?
c1ccc2nc(-c3ccc4c(c3)OCO4)ccc2c1 | -1.0% | 2.2% | ? | -1.8% | -7.5%
COc1ccc([N+](=O)[O-])cc1NC(=O)COC(=O)Cc1cc(OC)c(OC)c(OC)c1 | 3.7% | 11.9% | 10.7% | 9.8% | 6.3%
CN(C)c1ccc(NC(=S)c2ccccn2)cc1 | 0.3% | 4.3% | 3.55µM* | -3.9% | ?
CC(C)(C)c1ccc(C(=O)Nc2ccc(N3CCOCC3)cc2)cc1 | -5.0% | -12.3% | 4.47µM* | 0.6% | ?
O=C(CN1CCN(S(=O)(=O)c2ccccc2)CC1)Nc1ccccc1C(=O)c1ccccc1 | 2.3% | -13.4% | -4.9% | -12.1% | -16.5%
COc1cc(/C=N/NC(=O)c2cc(-c3ccccc3)sc2N)cc(OC)c1OC | -8.3% | ? | . | 4.3% | 12.6µM*[quencher]
CCOc1ccc2c(c1)C(C)=CC(C)(C)N2C(=O)Nc1ccccc1 | -4.8% | ? | 28.2µM* | ? | ?
COc1ccc(C(=O)C2C3C4COC(O4)C(=O)C3C3C=Cc4ccccc4N32)c(OC)c1 (configuration not stated) | 22.4µM*[fluorescent] | 11.2µM* | 20µM* | 7.08µM* | 20µM*[fluorescent]
O=C(Cn1c(=O)n(Cc2nc(-c3ccccc3)no2)c(=O)c2cc3c(cc21)OCO3)Nc1cccc(C(F)(F)F)c1 | -1.6% | 10µM* | ? | -4.4% | -9.4%
Cc1nc2cc(-c3ccccc3)nn2c(C)c1CCC(=O)N1CCN(c2ccc(F)cc2)CC1 | -6.4% | 2.0% | ? | -3.0% | ?
O=S(=O)(O)c1ccc(N=Nc2ccccc2)cc1 | -2.5% | 9.9% | -15.4% | -5.6% | -11.3%
CCc1cccc2c(C(=O)COC(=O)c3ccc([N+](=O)[O-])s3)c[nH]c12 | -1.4% | -7.7% | 7.08µM* | 4.7% | 11.2µM*[quencher]
CC(=O)OCCN(C)c1cc(SC(C)C)c2nonc2c1[N+](=O)[O-] | -3.9% | -16.5% | 14.1µM* | 1.3% | ?
COCc1c(Br)c(C)nc2sc3c(=O)n(-c4cccc(Br)c4)nnc3c12 | -1.6% | -5.5% | 2.4% | -5.3% | 0.5%
COc1cc(C(=O)NCCN2C(=O)S/C(=C\c3ccc(F)cc3)C2=O)ccc1OCC(=O)N1CCOCC1 | -0.5% | -3.5% | -22.5% | 0.7% | -12.8%
COc1ccc(-c2cc(C3CCN(c4ccc(C(C)=O)cc4[N+](=O)[O-])CC3)[nH]n2)cc1 | -3.8% | -6.3% | 3.55µM* | 2.4% | ?
CCCCCCCCCCCCCCCCCCN | 0.8%[201 µM] | . | . | 3.8%[201 µM] | .
CC(=O)c1cccc(NC(=O)c2ccc(Cl)c(S(=O)(=O)N3CCOCC3)c2)c1 | 4.3% | -10.6% | -3.0% | 1.4% | -20.5%
COc1cc(OC)c(NC(=O)N2CC=C(c3c[nH]c4ccccc34)CC2)cc1Cl | -2.1% | ? | ? | 2.8% | 7.94µM*[quencher]

Compound activity deposited in PubChem BioAssay by National Center for Advancing Translational Sciences (NCATS).
